# Shown are actives, neighbours in structure and some others; about 3.7% of the full set was active somewhere.
# PfHsp90 set2 = growth inhibition of PfHsp90-expressing yeast, primary screen, antimalarial PfHsp90 inhibitor project, S. cerevisiae, BacTiter-Glo luminescence, single point, set 2; BacTiter-Glo ATP, 48 h; yeast lacking PDR1 and PDR3 efflux regulators; inhibition, % at 9.4 µM; hit rate 0.32% among 310,000;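 active means every replicate shows inhibition above about 80%, whatever the replicate mean, limit read from the data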;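 further: 0% = DMSO neutral controls and 100% = 20 µM radicicol positive controls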
# NLRP3 yeast inh = NALP3 inflammasome inhibitors in reconstituted yeast, primary screen, luminescence, uHTS | Yeast reconstituted NLRP3/ASC/caspase-1, beta-gal luminescence, 24 h | inhibition, % at 10 µM | hit rate 0.39% among 330,000 | AID 2825, 2010;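 active means inhibition of 50% or more; inactive means inhibition below 50%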;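 further: plate controls were induced DMSO wells for no effect and uninduced yeast grown without galactose for full effect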
# TIM10 inh = growth inhibitors of isogenic TIM10 control yeast, primary screen, counter-screen for tim10-1 yeast inhibitor project, luminescence, uHTS; S. cerevisiae TIM10 strain growth, BacTiter-Glo luminescence, 24 h; hit rate 1.4% among 330,000; AID 463195, 2010; inhibition, % at 10 µM;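 active means inhibition of 40% or more at the single tested concentration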;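 further: wild-type TIM10 isogenic control strain grown at permissive 25 °C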
# tim23-1 inh = growth inhibitors of tim23-1 mutant yeast, primary screen, luminescence, uHTS; S. cerevisiae tim23-1 growth, BacTiter-Glo luminescence, 24 h; inhibition, % at 20 µM; hit rate 1.3% among 330,000; AID 463212, 2010;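 active means growth inhibition of the mutant yeast at or above 50%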;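 further: temperature-sensitive mutant grown at 25 °C; plate controls were DMSO-treated mutant yeast for no effect and medium wells lacking yeast for full effect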
# tim10-1 inh = growth inhibitors of tim10-1 mutant yeast, primary screen, luminescence, uHTS; hit rate 2.2% among 330,000; inhibition, % at 20 µM; S. cerevisiae tim10-1 ts strain growth, BacTiter-Glo, 24 h;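 active means inhibition of at least 40%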;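 further: mutant grown at 25 °C; 0% = DMSO wells with yeast and 100% = wells holding no yeast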
# tim10-1 confirm = growth inhibitors of tim10-1 mutant yeast, confirmation, single concentration, luminescence, S. cerevisiae; shares compounds with tim10-1 inh; S. cerevisiae tim10-1 ts strain growth, BacTiter-Glo, 24 h; inhibition, % at 20 µM; hit rate 56% among 7,400; AID 463213, 2010;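 active means inhibition of yeast growth at or above a set limit in either of two repeat tests at 20 µM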;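 further: tim10-1 mutant grown at permissive 25 °C to find synthetic lethal compounds; 0% = DMSO yeast wells and 100% = medium wells without yeast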
# * = called active by the depositor; nt = no result given.
SMILES,PfHsp90 set2,NLRP3 yeast inh,TIM10 inh,tim23-1 inh,tim10-1 inh,tim10-1 confirm
C#CCOCCOCCOCCNc1nc(N2CCN(C(=O)CCCCCCCCCCNC(=O)[C@H](CCCCN)n3cc(C[C@@H](C)CC)nn3)CC2)nc(N2CCN(C(=O)CCCCCCCCCCNC(=O)[C@H](CCCCN)n3cc(C[C@@H](C)CC)nn3)CC2)n1,47.0,nt,nt,nt,nt,nt
CCCN(Cc1nnc(-c2ccccc2Cl)o1)C(=O)c1cc([N+](=O)[O-])cc([N+](=O)[O-])c1,-34.0,8.1,8.9,40.6,20.8,nt
COc1cccc(Nc2cc(N3CCOCC3)c3nonc3c2[N+](=O)[O-])c1,-5.9,12.6,8.2,9.4,14.8,nt
Cc1c(C(=O)/C=C/c2cccs2)oc2ccc(F)cc12,-24.4,4.7,29.9,30.6,45.1*,38.0*
CCOC(=O)/C(C#N)=C/c1c(N2CCN(c3ccccc3)CC2)nc2ccccn2c1=O,-25.5,27.2,25.2,40.4,43.6*,30.3
O=C(CSc1ncnc2sc3c(c12)CCCCC3)NCc1ccco1,2.8,16.5,27.3,40.3,46.5*,33.8*
CC1COC(c2cccn2Cc2ccccc2Cl)=N1 (centres undefined),-3.8,-66.1,14.7,-1.3,17.4,nt
COc1ccccc1-n1cc(-c2ccccc2)c2c(=S)nc[nH]c21,-38.1,10.4,30.8,41.4,48.4*,14.5
Cc1ccc(S(=O)(=O)NCc2ccco2)cc1C,8.9,14.2,4.7,-4.9,3.2,nt
CCCCCCC(=O)O,5.6,2.6,7.4,3.9,10.1,nt
COCCCNC1=C(Cl)C(=O)c2ccccc2C1=O,-1.4,14.7,26.6,40.6,30.1,nt
CC1=C(C(=O)OC2CCCC(C)C2)C(c2ccccc2)NC(=O)N1 (centres undefined),3.2,22.3,-4.6,17.5,15.2,nt
CCC(C)c1ccc(NC(=O)Nc2cccnc2)cc1 (centres undefined),-9.3,-10.3,26.0,36.0,43.3*,33.5*
Cc1ccccc1C(=O)NC(=S)Nc1ccccc1N1CCCC1,-3.6,4.8,37.2,46.8,50.6*,37.2*
COc1ccc(S(=O)(=O)N2CCN(Cc3ccccc3)CC2)cc1,11.3,9.8,12.2,40.7,47.5*,31.0
Cc1nn2c3ccccc3nc2c2ccccc12,-65.9,-11.4,18.1,31.3,50.9*,42.5*
COc1cc2c(cc1OC)CN(C(=O)CCNC(=O)c1ccc(Br)cc1)CC2,-15.3,18.8,-7.4,3.1,5.4,nt
CCc1ccc(-c2ccc3nnc(SC)n3n2)cc1,-39.9,-21.1,17.1,42.1,55.6*,18.2
N#C/C(=N\Nc1cccc(Cl)c1)C(=O)c1ccccc1,-17.2,43.6,14.8,36.5,41.6*,25.4
CCOc1ccc(NC(=O)COC(=O)CC2CCCCC2)cc1,-14.5,11.9,15.0,30.9,-21.4,nt
CCOC(=O)c1nc(NCc2cccc(OC)c2)c2ccccc2n1,-8.2,3.8,1.2,9.1,25.9,nt
COc1cc(C2CC(=O)Oc3cc(C)c(Cl)c(C)c32)cc(OC)c1OC (centres undefined),-10.5,nt,-12.1,28.3,7.0,nt
CCC(=O)Nc1cccc(C(=O)/C=C/c2ccccc2)c1,3.9,26.1,19.9,34.0,42.0*,42.6*
O=C(Nc1nc2cc3c(cc2s1)OCO3)c1ccco1,33.1,nt,nt,nt,nt,nt
Oc1ccc(C[C@H]2CNC(=S)N2CC2CCCN2C[C@H](Cc2ccc(O)cc2)N2C[C@H](Cc3ccc(O)cc3)N(CC3CCCCCC3)C2=S)cc1 (some centres undefined),-26.0,nt,nt,nt,nt,nt
O=C(/C=C/c1ccc(F)cc1)N1CCN(c2ccccn2)CC1,4.3,22.6,1.9,10.4,13.0,nt
COc1ccc(C(=O)Cn2c(C)nc([N+](=O)[O-])c2Br)cc1,15.9,-1.5,17.7,26.2,15.2,nt
COc1ccccc1NC1CCCCC1NS(=O)(=O)c1ccccc1 (centres undefined),-21.7,0.7,14.9,31.3,43.5*,6.1
Cc1ccc(C(=O)N2CCCC2)cc1S(=O)(=O)N1CCCCC1,-16.2,6.4,14.6,9.9,3.2,nt
O=S(=O)(Nc1nc(-c2sccc2Cl)cs1)c1cc(Cl)ccc1Cl,-55.1,8.6,33.4,36.8,43.1*,13.3

# Source: PubChem BioAssay (several laboratories)
